From PubChem BioAssay (EPA / NIEHS)
Calls of active or inactive are those of the source. Rule for the calls: active = hit-call score of the fitted dose curve at least 0.9, where 1 is the maximum; inactive = score below 0.9.

target: Nuclear respiratory factor 1 (Homo sapiens) (UniProt Q16656); assay: ATG_NRF1_CIS: Attagene CIS-FACTORIAL HepG2 Assay for human Nuclear Respiratory Factor 1 (NRF1) Orphan Gene (AID 2282987); details: HepG2 NRF1 cis-element reporter, Attagene multiplex; actives raise or lower the signal
Summary of the method: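 Fluorescence intensity of labelled reporter cDNA fragments, resolved by capillary electrophoresis, served as readout for NRF1 cis-element activity. Transiently transfected HepG2 cells were dosed for 24 hours; activity in either direction was fitted against DMSO negative control.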

Chain of Nuclear respiratory factor 1 (Homo sapiens) (Q16656 whole entry, looked up, the tested form may be a part): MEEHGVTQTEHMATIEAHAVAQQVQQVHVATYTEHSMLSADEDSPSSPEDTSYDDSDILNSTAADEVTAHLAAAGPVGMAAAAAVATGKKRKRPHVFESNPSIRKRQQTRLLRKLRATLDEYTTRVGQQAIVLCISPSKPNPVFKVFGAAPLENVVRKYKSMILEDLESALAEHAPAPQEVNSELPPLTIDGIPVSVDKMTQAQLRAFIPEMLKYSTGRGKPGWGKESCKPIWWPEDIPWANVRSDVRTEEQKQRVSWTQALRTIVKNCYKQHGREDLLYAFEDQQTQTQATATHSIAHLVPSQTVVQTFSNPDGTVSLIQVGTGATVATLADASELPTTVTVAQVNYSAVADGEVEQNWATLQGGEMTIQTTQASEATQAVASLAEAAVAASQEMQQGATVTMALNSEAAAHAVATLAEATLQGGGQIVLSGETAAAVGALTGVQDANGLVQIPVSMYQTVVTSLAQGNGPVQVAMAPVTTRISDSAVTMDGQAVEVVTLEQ

Structure (SMILES)	outcome
CC1(C)S[C@@H]2[C@H](NC(=O)[C@H](N)c3ccccc3)C(=O)N2[C@H]1C(=O)O	inactive
CCC(C)(CCC(C)C)C(=O)O (stereo unspecified)	inactive
Cc1cc(C)c(S(=O)(=O)O)cc1N=Nc1cc(S(=O)(=O)O)c2ccccc2c1O	inactive
CCCc1c(OCCCCc2nn[nH]n2)ccc(C(C)=O)c1O	inactive
Clc1ccccn1	inactive
c1cc(N(CC2CO2)CC2CO2)ccc1Cc1ccc(N(CC2CO2)CC2CO2)cc1 (stereo unspecified)	inactive
CCCCCCOC(=O)CCCCCCCC(=O)OCCCCCC	inactive
CC1=NN(c2cc(Cl)c(S(=O)(=O)O)cc2Cl)C(=O)C1N=Nc1ccc(S(=O)(=O)O)cc1 (stereo unspecified)	inactive
O=C(O)Cc1c[nH]c2ccccc12	inactive
CCCCCCCCCCC1CO1 (stereo unspecified)	inactive
NCc1ccccc1	inactive
O=[N+]([O-])c1ccc2nc[nH]c2c1	inactive
CCCCn1cc[n+](C)c1	inactive
CC(C)CC(=O)O	inactive
C[Si](C)(C)O[Si](C)(C)O[Si](C)(C)C	inactive
Cc1cc(O)cc(C)c1Cl	inactive
CC1=C(CC=O)C(C)(C)CCC1	inactive
CC(O)(P(=O)(O)O)P(=O)(O)O	inactive
Cc1cccnc1	inactive

Structure (SMILES)	outcome
Cc1ccccc1S(N)(=O)=O	inactive
C=C(C)C(=O)OCC1CCCO1 (stereo unspecified)	inactive
OCCOCCOCCOCCOCCO	inactive
C1=CCC=C1	inactive
CC(C)CC(=O)CC(C)CC(C)C (stereo unspecified)	inactive
CCCOCCC	inactive
CN(C)CCC(c1ccc(Cl)cc1)c1ccccn1 (stereo unspecified)	inactive
CN(C)CCCN1c2ccccc2CCc2ccc(Cl)cc21	inactive
CC/C=C\CC1=C(C)CCC1=O	inactive
C[C@H]1C[C@H]2[C@@H]3CCC4=CC(=O)C=C[C@]4(C)[C@@]3(F)[C@@H](O)C[C@]2(C)[C@@]1(O)C(=O)CO	inactive
COC(OC)C(C)c1ccccc1 (stereo unspecified)	inactive
F[B-](F)(F)F	inactive
COCCCN	inactive
CC1=CCCC(C)(C)C12CCC(C)O2 (stereo unspecified)	inactive
CC(=O)c1nccs1	inactive
COc1ccccc1OCC(O)CO (stereo unspecified)	inactive
OCCN(CCO)c1cccc(Cl)c1	inactive
O=C(O)c1nc(Cl)c(Cl)c(Cl)c1Cl	inactive
CC=CC(=O)O	inactive

test system: not listed separately; assay: ATG_NFI_CIS: Attagene CIS-FACTORIAL HepG2 Assay for human Nuclear Factor I (NFI) (AID 2282989); details: HepG2 cis-regulatory reporter, NFI response element transcription; actives raise or lower the signal
Summary of the method: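 Transient MRTU transfection of HepG2 → 24 h chemical dosing → total RNA, oligo(dT) RT → PCR, 6-FAM primer extension, HpaI cut → capillary electrophoresis. Endpoint fitted bidirectionally relative to DMSO.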

Structure (SMILES)	outcome	AC50
CC1(C)S[C@@H]2[C@H](NC(=O)[C@H](N)c3ccccc3)C(=O)N2[C@H]1C(=O)O	inactive	
CCC(C)(CCC(C)C)C(=O)O (stereo unspecified)	inactive	
Cc1cc(C)c(S(=O)(=O)O)cc1N=Nc1cc(S(=O)(=O)O)c2ccccc2c1O	inactive	
Clc1ccccn1	inactive	
c1cc(N(CC2CO2)CC2CO2)ccc1Cc1ccc(N(CC2CO2)CC2CO2)cc1 (stereo unspecified)		5.98 µM (active)
CCCCCCOC(=O)CCCCCCCC(=O)OCCCCCC	inactive	
CC1=NN(c2cc(Cl)c(S(=O)(=O)O)cc2Cl)C(=O)C1N=Nc1ccc(S(=O)(=O)O)cc1 (stereo unspecified)	inactive	
O=C(O)Cc1c[nH]c2ccccc12	inactive	
CCCCCCCCCCC1CO1 (stereo unspecified)	inactive	
NCc1ccccc1	inactive	
CCCCn1cc[n+](C)c1	inactive	
CC(C)CC(=O)O	inactive	
Cc1cc(O)cc(C)c1Cl	inactive	
CC(O)(P(=O)(O)O)P(=O)(O)O	inactive	
Cc1cccnc1	inactive	
Cc1ccccc1S(N)(=O)=O	inactive	
C1=CCC=C1	inactive	
CC(C)CC(=O)CC(C)CC(C)C (stereo unspecified)	inactive	
CCCOCCC	inactive	
CN(C)CCCN1c2ccccc2CCc2ccc(Cl)cc21	inactive	
CC/C=C\CC1=C(C)CCC1=O	inactive	
C[C@H]1C[C@H]2[C@@H]3CCC4=CC(=O)C=C[C@]4(C)[C@@]3(F)[C@@H](O)C[C@]2(C)[C@@]1(O)C(=O)CO	inactive	
COC(OC)C(C)c1ccccc1 (stereo unspecified)	inactive	
F[B-](F)(F)F	inactive	
COCCCN	inactive	
CC1=CCCC(C)(C)C12CCC(C)O2 (stereo unspecified)	inactive	
COc1ccccc1OCC(O)CO (stereo unspecified)	inactive	
OCCN(CCO)c1cccc(Cl)c1	inactive	
O=C(O)c1nc(Cl)c(Cl)c(Cl)c1Cl	inactive	

target: Myc proto-oncogene protein (Homo sapiens) (UniProt P01106); assay: ATG_Myc_CIS: Attagene CIS-FACTORIAL HepG2 Assay for human Myelocytomatosis (Myc) Proto-Oncogene Transcription Factor (AID 2282990); details: HepG2, Attagene cis-reporter transcription factor activity; actives raise or lower the signal
Summary of the method: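 DMSO-normalised, bidirectionally fitted reporter mRNA signal. HepG2 cells transfected with cis reporter constructs, treated 24 h; transcripts detected by RT-PCR, 6-FAM primer extension and CE.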

Chain of Myc proto-oncogene protein (Homo sapiens) (P01106 whole entry, looked up): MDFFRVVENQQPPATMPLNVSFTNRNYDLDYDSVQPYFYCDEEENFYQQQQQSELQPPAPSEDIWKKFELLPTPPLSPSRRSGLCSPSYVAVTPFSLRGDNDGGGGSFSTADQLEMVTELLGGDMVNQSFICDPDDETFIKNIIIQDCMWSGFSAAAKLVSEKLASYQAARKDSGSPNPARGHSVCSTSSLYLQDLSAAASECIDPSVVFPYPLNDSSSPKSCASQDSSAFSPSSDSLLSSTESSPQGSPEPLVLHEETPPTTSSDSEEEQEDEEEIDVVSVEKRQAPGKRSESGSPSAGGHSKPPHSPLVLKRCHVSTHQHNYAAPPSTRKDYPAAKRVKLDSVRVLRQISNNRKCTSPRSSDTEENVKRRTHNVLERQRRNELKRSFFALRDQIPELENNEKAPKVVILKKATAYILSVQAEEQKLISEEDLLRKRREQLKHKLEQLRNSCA

Structure (SMILES)	outcome
CC1(C)S[C@@H]2[C@H](NC(=O)[C@H](N)c3ccccc3)C(=O)N2[C@H]1C(=O)O	inactive
CCC(C)(CCC(C)C)C(=O)O (stereo unspecified)	inactive
Cc1cc(C)c(S(=O)(=O)O)cc1N=Nc1cc(S(=O)(=O)O)c2ccccc2c1O	inactive
CCCc1c(OCCCCc2nn[nH]n2)ccc(C(C)=O)c1O	inactive
Clc1ccccn1	inactive
c1cc(N(CC2CO2)CC2CO2)ccc1Cc1ccc(N(CC2CO2)CC2CO2)cc1 (stereo unspecified)	inactive
CCCCCCOC(=O)CCCCCCCC(=O)OCCCCCC	inactive
CC1=NN(c2cc(Cl)c(S(=O)(=O)O)cc2Cl)C(=O)C1N=Nc1ccc(S(=O)(=O)O)cc1 (stereo unspecified)	inactive
O=C(O)Cc1c[nH]c2ccccc12	inactive
CCCCCCCCCCC1CO1 (stereo unspecified)	inactive
NCc1ccccc1	inactive
O=[N+]([O-])c1ccc2nc[nH]c2c1	inactive
CCCCn1cc[n+](C)c1	inactive
CC(C)CC(=O)O	inactive
C[Si](C)(C)O[Si](C)(C)O[Si](C)(C)C	inactive
Cc1cc(O)cc(C)c1Cl	inactive
CC(C)n1c(/C=C/[C@@H](O)C[C@@H](O)CC(=O)O)c(-c2ccc(F)cc2)c2ccccc21	inactive
CC1=C(CC=O)C(C)(C)CCC1	inactive
CC(O)(P(=O)(O)O)P(=O)(O)O	inactive
Cc1cccnc1	inactive

Structure (SMILES)	outcome
Cc1ccccc1S(N)(=O)=O	inactive
C=C(C)C(=O)OCC1CCCO1 (stereo unspecified)	inactive
OCCOCCOCCOCCOCCO	inactive
C1=CCC=C1	inactive
CC(C)CC(=O)CC(C)CC(C)C (stereo unspecified)	inactive
CCCOCCC	inactive
CN(C)CCC(c1ccc(Cl)cc1)c1ccccn1 (stereo unspecified)	inactive
CN(C)CCCN1c2ccccc2CCc2ccc(Cl)cc21	inactive
CC/C=C\CC1=C(C)CCC1=O	inactive
C[C@H]1C[C@H]2[C@@H]3CCC4=CC(=O)C=C[C@]4(C)[C@@]3(F)[C@@H](O)C[C@]2(C)[C@@]1(O)C(=O)CO	inactive
COC(OC)C(C)c1ccccc1 (stereo unspecified)	inactive
F[B-](F)(F)F	inactive
COCCCN	inactive
CC1=CCCC(C)(C)C12CCC(C)O2 (stereo unspecified)	inactive
CC(=O)c1nccs1	inactive
COc1ccccc1OCC(O)CO (stereo unspecified)	inactive
OCCN(CCO)c1cccc(Cl)c1	inactive
O=C(O)c1nc(Cl)c(Cl)c(Cl)c1Cl	inactive
CC=CC(=O)O	inactive
